The structures appear in SMILES notation. About 83,000 compounds went through this panel and 20% of them were active in at least one assay; those are over-represented in the sample as a whole.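 96-well plates, one dose, 48 hours. Percent growth reported; active if below 10.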 Active and inactive are the calls of the source.

This test deals with HOP-62 NSCLC. The experiment in a line: NCI-60 one-dose screen, 48 h (100 = growth as untreated, 0 = no growth, -100 = all killed). The following applies: 10 µM unless noted.
`CCOc1cc2ncc(C#N)c(Nc3ccc(F)c(Cl)c3)c2cc1NC(=O)/C=C/CN(C)C`: the growth is -27.7% (active).

Regarding `CCN(CC)CCNC(=O)c1c(C)[nH]c(/C=C2\C(=O)Nc3ccc(F)cc32)c1C`, the growth is 26% (inactive). Next, `COc1ccc2c(CCC(c3ccccc3)c3ccccc3)c3[n+](cc2c1OC)CCc1cc2c(cc1-3)OCO2`: 9.37% (active); `C[C@@H](Oc1cc(-n2cnc3ccc(CN4CCN(C)CC4)cc32)sc1C(N)=O)c1ccccc1C(F)(F)F`: 4.73% (active). Next, `CC(C)=CCc1cc2c(cc1O)C1=C(C(=O)C3=C(NCCS3(=O)=O)C1=O)C(C=C(C)C)O2` (stereo not given): 25.3% (inactive). As for `CC(N)C(Cc1ccc(Cl)cc1)c1ccc(Cl)cc1` (stereo not given), the growth was 56% (inactive). Then `Clc1nc(Cl)c2ncn(CC#CCn3cnc4c(Cl)nc(Cl)nc43)c2n1`, with 62% (inactive); and `O=C(Cc1ccc(-c2ccc(OCCN3CCOCC3)cc2)cn1)NCc1ccccc1`, with -3.09% (active); and `Cc1nc(NC(=O)N2CCC[C@H]2C(N)=O)sc1-c1ccnc(C(C)(C)C(F)(F)F)c1`, with 49.4% (inactive). Next, `COc1ccc2c(CCCc3ccc(Cl)cc3Cl)c3[n+](cc2c1OC)CCc1cc2c(cc1-3)OCO2`: 13.8% (inactive). Then `Cc1c(Cn2c(C)nc3c(C(=O)O)cc(N4CCOCC4)cc32)cccc1C(F)(F)F`, with 79% (inactive); and `COc1cc2nccc(Oc3ccc(NC(=O)C4(C(=O)Nc5ccc(F)cc5)CC4)cc3)c2cc1OC`, with 9.04% (active); and `C=CCCCC(=O)CCC(=O)OCC1O[C@@H](O[C@@H]2C(O)[C@@H](OC(C)=O)C(C)O[C@H]2O[C@H](CC=C)CCCCC)C(O)[C@@H](OC(=O)/C(C)=C/C)[C@@H]1OC(=O)/C=C/c1ccccc1` (stereo not given in full), with 9.18% (active).

As for `O=c1[nH]ccc2c(S(=O)(=O)N3CCCNCC3)cccc12`, the growth is 68.8% (inactive). `CC1(C=O)NC(=O)NC1=O` (stereo not given): the growth was 68.4% (inactive).

Regarding `Cc1ccc(NC(=O)c2ccc(CN3CC[C@H](N(C)C)C3)c(C(F)(F)F)c2)cc1Nc1nccc(-c2cncnc2)n1`, the growth is -0.939% (active). Then `O=C(Nc1cccc(Cl)c1)Nc1ncc(CCNc2ncnc3ccsc23)s1`, with 11.8% (inactive); and `Cn1ccnc1C(=O)/C=C/c1ccc(CC(=O)Nc2ccc(Br)cc2)cc1`, with -32.7% (active); and `CNC(=O)c1nn(C)c2c1C(C)(C)Cc1cnc(Nc3ccc(N4CCN(C)CC4)cc3)nc1-2`, with -9.46% (active).

With `COc1cccc2cc(-c3nc(C4CCC(C(=O)O)CC4)n4ncnc(N)c34)[nH]c12` (stereo not given), the growth was -10% (active). Then `CNc1ncc2cc(-c3cc(NC(=O)NCCC(C)(C)C)c(F)cc3C)c(C)nc2n1`, with 5.28% (active); and `Cc1cc(C(=O)Nc2cc(Oc3ccc4nc(NC(=O)C5CC5)cn4n3)ccc2C)n(C)n1`, with 14.4% (inactive); and `O=C(Cc1ccc(/C=C/C(=O)c2ncc[nH]2)cc1)Nc1ccc(Br)cc1`, with 3.97% (active). Then `CCc1ccc(C2=C(O)C(=O)C(c3ccc(CC)cc3)=C(O)C2=O)cc1`, with -12.8% (active); and `CNC(=O)c1cccc2cc(Oc3ccnc4cc(OCC5(N)CC5)c(OC)cc34)ccc12`, with 51.7% (inactive). Next, `CCCCN1CCCC[C@@H]1C(=O)N[C@H](C(=O)N(C)[C@H](CCc1nc(C(=O)N[C@@H](Cc2ccccc2)C[C@H](C)C(=O)OC)cs1)C(C)C)C(C)C`: 80.8% (inactive); `COc1cnc2c(c1)C(=O)c1c-2n(CCCN2CCC(N)CC2)c(=O)c2cc([N+](=O)[O-])ccc12`: 30.6% (inactive). Consider `C=CC(=O)Nc1cc2c(Nc3ccc(F)c(Cl)c3)ncnc2cc1OCCCN1CCOCC1`, for which the growth was 12.1% (inactive). Then `NC(=O)c1c(OCc2c(F)cc(Br)cc2F)nsc1NC(=O)NCCCCN1CCCC1`, with -29.7% (active); and `CCc1nc2ccc(Cc3ccc(C(=O)NO)cc3)cc2c(=O)n1CCc1ccccc1`, with -43.4% (active).

In the case of `Cc1cc(N(CCNc2ccnc3cc(Cl)ccc23)Cc2ccc3c(c2)OCO3)nc(N2CCN(C)CC2)n1`, the growth was 0.334% (active). Then `Cc1ccc2oc(=O)cc(-c3cc(-c4cc5ccccc5oc4=O)nc(N)c3C#N)c2c1`, with 35.9% (inactive); and `Cc1[nH]c(/C=C2\C(=O)Nc3ccc(F)cc32)c(C)c1C(=O)NC[C@H](O)CN1CCOCC1`, with 25.7% (inactive).

Consider `O=C(Nc1cn[nH]c1-c1nc2ccc(CN3CCOCC3)cc2[nH]1)NC1CC1`, for which the growth was -9.72% (active). Then `O=C1CSC(c2c(F)cccc2Cl)N1NC(=O)C(O)(c1ccccc1)c1ccccc1` (stereo not given), with 86.8% (inactive).

The values above are taken from PubChem BioAssay (NCI).
